Results reported in PubChem BioAssay (Tox21).
Values without a mark were called inactive. The source made the active and inactive calls. Calls come from the whole dose curve; as a rule, active = well fitted curve in the direction sought with a large enough effect in the repeat runs; inconclusive = weak or mixed curves; inactive = flat fitted curve, though single readings scatter.

Test: qHTS assay to test for compound auto fluorescence at 535 nm (green) in HEK293 cell free culture (AID 720682)
Settings: cell-free medium, green autofluorescence 485/535 nm, active compounds read high; series mostly up to 91.3 µM; activity change: at the top concentration
Text: U.S. Tox21 Program National Center for Advancing Translational Sciences [NCATS] NIH Chemical Genomics Center [NCGC] U.S. Environmental Protection Agency [EPA] National Institutes of Environmental Health Sciences [NIEHS] National Toxicology Program [NTP] U.S. Food and Drug Administration [FDA] Tox21 Assay Overview: Compound auto fluorescence often interferes with screening of the compound library against various biological targets and signaling pathways. Some of these compounds may have fluorophoric properties. Such properties may interfere with the assay outputs resulting in false positives and/or negatives. To decrease such complications and ensure the compound activities are relevant in terms of biological response, the Tox21 10K compound library was screened for auto fluorescence. From the fluorophores used as reporter signals in our screening assays, the auto fluorescence equivalencies of compounds against three fluorophores have been evaluated: Triamterene, Fluorescein and Rose Bengal sodium for blue, green and red fluorescence, respectively. The fluorescence intensities were measured using Excitation/Emission wavelengths at 405/460nm, 485/535nm and 540/590nm for blue, green and red labels, respectively. This assay includes the green fluorescence data.
Tox21 Assay Protocol Summary: 5 uL of culture medium (DMEM containing 10% FBS) per well was dispensed into black wall/clear bottom 1536-well plates using a Multidrop Combi Dispenser (ThermoFisher Scientific, Waltham, MA). After 23 nL compound or DMSO vehicle was transferred into assay plate by a pintool work station (Kalypsys, San Diego, CA), fluorescence intensities in the assay plates were measured by an Envision (PerkinElmer, Shelton, CT) plate reader using three labels for measuring blue, green and red fluorescence at […] 460, 535 and 590nm respectively.
% is set by controls: 0 for no effect and ±100 for the full control effect.

SMILES | outcome | activity change
ClC(Cl)=C(c1ccc(Cl)cc1)c1ccc(Cl)cc1 | inactive | 
ClC1=C(Cl)C2(Cl)C3C(Cl)C(Cl)CC3C1(Cl)C2(Cl)Cl (stereo not given) | inactive | 
CCC(C)c1cc([N+](=O)[O-])cc([N+](=O)[O-])c1OC(=O)C=C(C)C (stereo not given) |  | -0.0135%
CC1(C)CN=C(NN=C(/C=C/c2ccc(C(F)(F)F)cc2)/C=C/c2ccc(C(F)(F)F)cc2)NC1 |  | 0.238%
[CH3][Hg][Cl] |  | 0.146%
CC(C)CCCCCOC(=O)c1ccccc1C(=O)OCCCCCC(C)C |  | -0.0032%
O=C(NC(=O)c1c(F)cccc1F)Nc1cc(Cl)c(OC(F)(F)C(F)F)c(Cl)c1 |  | -0.0407%
CCCCCCCCCBr |  | -0.0216%
CC(C)CC(C)(c1ccc(O)cc1)c1ccc(O)cc1 | inactive | 
CC(=O)Nc1ccc2c(c1)Cc1ccccc1-2 |  | -0.0553% [at 95.7 µM]
COc1cc(C=O)cc2c1[C@H](COC(N)=O)[C@]1(OC(C)=O)ON2C[C@H]2[C@@H]1N2C(C)=O |  | -0.388%
CC(=O)[O-].CC(=O)[O-].[Hg+2] |  | -0.0786%
CC(C)[C@H](C(=O)OC(C#N)c1cccc(Oc2ccccc2)c1)c1ccc(OC(F)F)cc1 (stereo not given in full) |  | -0.0539%
CCN(CC)C(=S)[S-].CCN(CC)C(=S)[S-].[Zn+2] |  | -0.0869%
CC(C)(C)c1cc([N+](=O)[O-])cc(C(C)(C)C)c1O |  | 0.0022%
N#CC(Cl)Cl |  | 0.151%
Nc1ccc(Cc2ccc(N)c(Cl)c2)cc1Cl |  | -0.0588%
COc1cccc(C(=O)CCN[C@@H](C)[C@H](O)c2ccccc2)c1 |  | -0.0078% [at 46 µM]
CCCCN(CCCC)C(=S)[S-].CCCCN(CCCC)C(=S)[S-].[Zn+2] | inactive | 
CCOC(=O)OC1=C(c2cc(C)ccc2C)C(=O)NC12CCC(OC)CC2 (stereo not given) |  | 0.069%

SMILES | outcome | activity change
COc1ccc(/C(=C/C(=O)N2CCOCC2)c2ccc(Cl)cc2)cc1OC |  | -0.034%
CN(C)c1ccc(N=Nc2ccccc2)cc1 |  | -0.0369%
COP(=O)(OC)SCn1c(=O)oc2cc(Cl)cnc21 |  | -0.0025%
Clc1ccc(CSC(Cn2ccnc2)c2ccc(Cl)cc2Cl)cc1 (stereo not given) |  | -0.0182% [at 18.6 µM]
CC(=O)C(Cl)(Cl)Cl |  | -0.202%
CN(C)C(=S)S | inactive | 
CC[C@H]1C[C@@H]2C[C@H]3c4[nH]c5ccc(OC)cc5c4CCN(C2)[C@@H]13 |  | -0.0024%
OC(c1ccc(Cl)cc1)(c1ccc(Cl)cc1)C(Cl)(Cl)Cl |  | -0.0158%
[Cd+2].[Cl-].[Cl-] | inactive | 
O=c1oc2ccccc2c(O)c1Cc1c(O)c2ccccc2oc1=O |  | 0.109% [at 18.6 µM]
Cc1cc(N=Nc2ccccc2C)ccc1N | inactive | 
O=C(O)COc1nc(Cl)c(Cl)cc1Cl |  | 0.104% [at 95.7 µM]
CC(C)(C)C(O)/C(=C\c1ccc(Cl)cc1Cl)n1cncn1 (stereo not given) |  | -0.0828% [at 95.7 µM]
[Hg+2].[I-].[I-] |  | -0.0368%
O=C(Nc1ccc2[nH]ccc2c1)c1cc2cc(F)ccc2n1Cc1cccc(F)c1 |  | -0.233%
CC(=O)/C=C/c1ccc2c(c1)OCO2 |  | -0.266%
O=[N+]([O-])c1ccc(Oc2ccc(C(F)(F)F)cc2[N+](=O)[O-])cc1 |  | 0.0073%
O=C1NCN(c2ccccc2)C12CCN(CC1COc3ccccc3O1)CC2 (stereo not given) |  | 0.0734% [at 46 µM]
CN(C)CCc1c[nH]c2ccc(O)cc12 |  | -0.135%
CC(=O)[O-].[Tl+] |  | 0.0193%
